Source: PubChem BioAssay (The Scripps Research Institute Molecular Screening Center)
In the library only some 3.5% were active in any assay of this set; here they are far more common.
GPR151 ag: activators of human GPR151. Q8TDV0. PathHunter beta-arrestin GPR151 cells, luminescence. activation, % at 11.2 µM. 650,000 tested, 1% active. AID 1508602; in the data active means activation above about 4.9%
Target sequence (Q8TDV0 whole entry, looked up): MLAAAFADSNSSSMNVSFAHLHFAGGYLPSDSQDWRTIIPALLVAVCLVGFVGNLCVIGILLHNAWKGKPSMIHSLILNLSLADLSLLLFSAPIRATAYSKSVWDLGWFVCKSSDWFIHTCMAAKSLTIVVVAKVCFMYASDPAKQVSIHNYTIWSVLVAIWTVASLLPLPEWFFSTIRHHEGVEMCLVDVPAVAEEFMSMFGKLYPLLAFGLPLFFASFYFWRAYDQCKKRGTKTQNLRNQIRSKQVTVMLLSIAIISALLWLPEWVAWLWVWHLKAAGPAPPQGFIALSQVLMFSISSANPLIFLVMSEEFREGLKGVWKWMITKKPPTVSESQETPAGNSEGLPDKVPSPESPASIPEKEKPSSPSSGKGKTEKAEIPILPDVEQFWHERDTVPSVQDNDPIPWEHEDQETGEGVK
MITF inh: human MITF inhibition, primary screen; O75030; AlphaScreen MITF homodimerization, bead proximity signal; inhibition, % at 2.6 µM; 650,000 tested, 0.91% active; AID 1259374; in the data active means inhibition above about 50%
TEAD-YAP block: TEAD-YAP interaction inhibition; inhibition, % at 9.12 µM; HEK-TIYL cells, TEAD-Gal4/YAP UAS-luciferase luminescence; AID 1259422; 640,000 tested, 1.4% active; in the data active means inhibition above about 32%
FBW7 activator: human FBW7 E3 ligase activation, primary screen; 650,000 tested, 0.13% active; normalized activity (activation), % at 26.1 µM; AlphaScreen FBW7–phospho-cyclin E peptide binding, activator screen; Q969H0; in the data active means normalized activity above about 1.9%;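 further: purified mutant Fbw7 with reduced substrate affinity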
Each line names hits and unclear results; the compound was inactive in the other large screens.

Cc1ccc(C2C(C#N)=C(N)N(N(C)C)C3=C2C(=O)CC(c2ccccc2)C3)cc1 (centres undefined)	none
COc1ccc(C(=O)NC(C)C(c2cccs2)N2CCN(C)CC2)cc1 (centres undefined)	none
CC1Cc2ccccc2N1C(=O)CNCCN(C)C (centres undefined)	none
CN(C)c1cccc(Nc2nccc(Nc3ccc(N4CCOCC4)cc3)n2)c1	TEAD-YAP block 39
O=C(NCc1ccccc1)c1cccc(-c2cccs2)c1	none
CCc1ccc(C2=NC(C)(CC)NC(c3cc(Cl)ccc3O)C2)cc1 (centres undefined)	none
Cc1cnc(Nc2cccc(N(C)C)c2)nc1Nc1ccc2c(c1)OCO2	TEAD-YAP block 40
CCOC(=O)C1CCCN(Cc2cc(Cl)c3cccnc3c2O)C1 (centres undefined)	none
CCCNc1ccnc2c(-c3ccc(N(C)C)cc3)cnn12	none
COc1ccc(CCn2ccc(-c3sc(NCc4cnn(C)c4C)nc3C)n2)cc1	none
CC(C)Oc1ccc(Br)cc1C(=O)N/N=C/c1ccc2c(c1)OCO2	TEAD-YAP block 40
O=C(Nc1ccc(Cc2ccc(NC(=O)c3cc(Cl)cc(Cl)c3)cc2)cc1)c1cc(Cl)cc(Cl)c1	none
COc1ccccc1NC(=O)CN1CCN(CC(=O)Nc2ccccc2OC)CC1	none
COc1ccccc1-c1nnc(Nc2nc3c(OC)cccc3s2)o1	TEAD-YAP block 53
Cc1c(C(=O)Nc2ccc(F)cc2Cl)sc2ncn(CC(=O)Nc3ccc(C(C)C)cc3)c(=O)c12	none
Cc1ccc2c(c1)Oc1ccc(NC(=O)CCCl)cc1C(=O)N2	TEAD-YAP block 33
COc1cccc(N(C(=O)c2cnccn2)C(C(=O)NC2CCCCC2)c2ccccc2)c1 (centres undefined)	none
Cc1cccc(NC(=O)C2CCCN(S(=O)(=O)c3ccc4c(c3)oc(=O)n4C)C2)n1 (centres undefined)	TEAD-YAP block 34
c1ccc(COc2ccc(OCCCCN3CCNCC3)cc2)cc1	MITF inh 56
CCN(Cc1c(O)ccc2c(=O)c(-c3ccc(Cl)cc3)c(C(F)(F)F)oc12)C1CCCCC1	none
CCn1c(=NC(=O)c2ccc(S(=O)(=O)N3CCOCC3)cc2)sc2cc(F)ccc21	none
CCOc1ccc(NC(=O)CSc2nc3n[nH]c(C)c3c(=N)n2-c2cccc(OC)c2)cc1	TEAD-YAP block 33
Cc1ccc(-c2nnc(Cc3ccccc3)o2)cc1	none
COCCNc1nc(-c2cc(OC)c(OC)c(OC)c2)nc2ccccc12	TEAD-YAP block 32
COc1cc(/C=N\O)ccc1OCC(=O)O	none
COc1cccc(-c2nnc(SCC(=O)Nc3cccc([N+](=O)[O-])c3)n2C)c1	none
COc1cc(CN2CCC3(C=Cc4ccccc43)CC2)cc2c1OCO2	none (no result: MITF inh, TEAD-YAP block, FBW7 activator)
O=S(/C=C(\F)C(F)(F)C(F)(F)C(F)F)Cc1ccccc1 (centres undefined)	TEAD-YAP block 50
COC(=O)c1ccc(N2CCCCC2)c2c1C(=O)c1ccccc1C2=O	MITF inh 55
COc1cc(NC(=O)c2cc([N+](=O)[O-])ccc2N2CCN(C)CC2)c2ncccc2c1	none
O=C1CCCN1CCCNc1nc(N2CCN(c3ccccn3)CC2)nc2c1ncn2-c1ccccc1	TEAD-YAP block 55.7
N#C/C(=C\C1=Cc2ccccc2OC1)C(=O)NC1CCS(=O)(=O)C1 (centres undefined)	none
COC(=O)C1=CN(CC23CC4CC(CC(C4)C2)C3)C=C(C(=O)OC)C1c1ccsc1	FBW7 activator 1.9
CC(C)NC(=O)CSc1nnc(-c2cccs2)n1C	none
Cc1cc(NC(=O)CSc2nc3ccccc3c(=O)n2CCCC(=O)NCCc2ccccc2)n[nH]1	none
CCOc1ccc(CN2CCN(Cc3cc(CC(C)C)n[nH]3)CC2CCO)cc1 (centres undefined)	none
COc1ccc(C(=O)Nc2cccc(C)c2)cc1	TEAD-YAP block 66
Oc1ccc(CCNc2nc(Nc3cnccn3)nc3nc[nH]c23)cc1	TEAD-YAP block 39.0
O=C(Cc1ccc([N+](=O)[O-])cc1)NNC(=O)c1ccc([N+](=O)[O-])cc1	none
c1cc(NCCN2CCOCC2)nc(N2CCN(Cc3ccc4c(c3)OCO4)CC2)n1	none
Cn1cc(-c2ccc3cnc(Nc4ccc(-n5ccnc5)cc4)nc3c2)cn1	TEAD-YAP block 72
CC1CC(C)(C)Nc2ccc(OC(=O)c3ccccc3)cc21 (centres undefined)	TEAD-YAP block 44
CCOc1ccc(C(=O)Nc2ccccc2C(N)=O)cc1OCC	none
CC(=O)Nc1ccc(NC(=O)c2cc([N+](=O)[O-])ccc2Cl)cc1	none
CCOCc1cc(CN2CCCCC2)c(O)c2ncccc12	MITF inh 103.2
O=C1CCCC2=C1C(c1cccc(F)c1Br)n1c(nc3ccccc31)N2 (centres undefined)	TEAD-YAP block 36
O=c1c2ccccc2cnn1-c1nc2ccccc2[nH]1	TEAD-YAP block 94
Cc1cc(C(=O)NN)c2ccccc2n1	TEAD-YAP block 44
COc1cccc(CNCc2ccncc2)c1	none
COc1ccccc1-c1c(C(F)(F)F)oc2cc(OC(=O)N3CCOCC3)ccc2c1=O	TEAD-YAP block 52.2
Cc1cc2c(cc1C)CN(c1cccc(C(=O)NN)c1)C2	TEAD-YAP block 38
O=C(CO)Nc1ccc([N+](=O)[O-])cc1Br	none
O=C(NC1CCCCC1NC(=O)C1CC12CCC2)C1CC12CCC2 (centres undefined)	none
NS(=O)(=O)c1ccc2nc(NC(=O)c3ccccc3Cl)sc2c1	none
CCCNc1nc(-c2ccc(N3CCOCC3)nc2)nc2c1ncn2Cc1ccc(C(F)(F)F)cc1	none
CN1CCN(c2ncn(-c3ccc(Nc4ncc(F)c(-c5cccc(N6CCOCC6)c5)n4)cc3)n2)CC1	TEAD-YAP block 62
C/C(=N\NC(=O)c1cc(-c2ccncc2)nc2ccccc12)c1ccc(-n2ccnc2)cc1	TEAD-YAP block 43
O=C(CSc1nnc(Nc2ccccc2)s1)Nc1ccc(N2CCOCC2)cc1	none
CCOc1ccccc1N1CCN(CC(=O)N(CC)CC)CC1	none
N#Cc1c(Cl)nc(Nc2ccccc2)c(Cl)c1Cl	TEAD-YAP block 33
O=C(/C=C/c1ccc(O)c(O)c1)c1ccc(O[C@@H]2O[C@H](CO)[C@@H](O)[C@H](O)[C@H]2O)c(O)c1O	MITF inh 56
CC1CCc2c(sc3nc(C4CC4)nc(SCC(=O)N4CCOCC4)c23)C1 (centres undefined)	none
COc1ccc(C2=C/C(=C/c3ccc([N+](=O)[O-])cc3)C(=O)O2)c(OC)c1	none
Oc1ccc(-c2cnc3ccccc3n2)cc1	TEAD-YAP block 52
COC(=O)CCCN1C(=O)/C(=C\c2ccc3c(c2)OCO3)SC1=S	TEAD-YAP block 59
C=CCc1cccc(/C=N/NC(=O)c2ccccc2O)c1O	TEAD-YAP block 42
CCS(=O)(=O)N1CCCC(c2nc3c(nnn3Cc3cccc(Cl)c3)c(=O)[nH]2)C1 (centres undefined)	none
COC(=O)c1c(C)[nH]c(-c2csc(N)n2)c1C	TEAD-YAP block 51
O=C(NN=C1CCCC1)C(O)(c1ccccc1)c1ccccc1	none
Cc1ccccc1-n1[nH]c(C)c(/C=N/NC(=O)C(=O)N/N=C/c2c(C)[nH]n(-c3ccccc3C)c2=O)c1=O	MITF inh 51.7
O=C(O)CCN1C(=O)/C(=C/c2ccc([N+](=O)[O-])o2)SC1=S	MITF inh 56.3
CCn1c2ccccc2c2cc(/C=N/O)ccc21	none
COc1c(Cl)cc(C(=O)NN)cc1Cl	TEAD-YAP block 56
